Results as given in paper PMC5540273 (PLoS ONE, 2017).

Assays:
Conditions in all cases: concentration: 1 μM,replicates: in singlicate; n = 1
[1] = system: MTOR
[2] = system: MUSK
[3] = system: MYLK2
[4] = system: MYLK4
[5] = system: MYLK
[6] = system: MYO3A
[7] = system: MYO3B
[8] = system: T1, NDR1
T1 construct: gene STK38

[9] = system: NDR2
[10] = system: NEK10
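Further: KINOMEscan kinase panel screen.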

SMILES | %Inh [1] [%] | %Inh [2] [%] | %Inh [3] [%] | %Inh [4] [%] | %Inh [5] [%] | %Inh [6] [%] | %Inh [7] [%] | %Inh [8] [%] | %Inh [9] [%] | %Inh [10] [%]
CS(=O)(=O)c1cccc(CNc2nc(Nc3ccc4c(c3)[C@@H]3C[C@@H]4CNC3=O)ncc2C(F)(F)F)c1 | 12 | 26 | 12 | 0 | 12 | 13 | 54 | 85 | 6 | 0
C[C@@H]1CNc2c(sc3ccc4nc(-c5ccncc5)ccc4c23)C(=O)N1 | 50 | 0 | 2 | 11 | 62 | 0 | 27 | 18 | 0 | 7
COC(=O)Nc1nc2cc(Oc3ccc(NC(=O)Nc4cc(C(F)(F)F)ccc4Cl)cc3)ccc2[nH]1.Cl [GW697465] | 19 | 99.2 | 6 | 0 | 0 | 11 | 0 | 8 | 0 | 13
FC(F)(F)c1cc(Br)cc(Nc2nccc(-c3cnn4ncccc34)n2)c1 [GW810578] | 0 | 18 | 1 | 29 | 8 | 9 | 8 | 19 | 13 | 40
COc1cc(Nc2nccc(N3CCC(NC(=O)c4cccc(C#N)c4)C3)n2)cc(OC)c1OC (stereo not shown) [GSK1379751] | 0 | 0 | 0 | 4 | 0 | 46 | 0 | 0 | 0 | 6
COc1cccc(OC)c1C(=O)Nc1cccc(-c2nn3ccccc3c2-c2ccnc(Nc3cccc(F)c3)n2)c1 [GSK361065] | 0 | 3 | 0 | 0 | 87 | 28 | 13 | 17 | 13 | 0
Cc1ccc(C(=O)Nc2ccc(Oc3ccc4nc(NC(=O)C5CC5)cn4c3)c(F)c2)c(=O)n1-c1ccccc1 | 0 | 99.8 | 0 | 0 | 15 | 0 | 4 | 8 | 0 | 0
CCn1c(-c2nonc2N)nc2cncc(Br)c21 [SB-738004] | 15 | 0 | 16 | 16 | 31 | 39 | 3 | 38 | 35 | 43
O=C1NCCc2[nH]c(-c3ccncc3)cc21 | 0 | 34 | 20 | 5 | 33 | 7 |  | 20 | 0 | 14
Cn1ccc2ncnc(Oc3ccc(NC(=O)Nc4cncc(C(F)(F)F)c4)c(Cl)c3)c21 | 7 | 95 | 0 | 0 | 0 | 0 | 0 | 0 | 0 | 11
C[C@@H](Oc1cc(-n2cnc3cc(-c4cnn(C)c4)ccc32)sc1C(N)=O)c1ccccc1Cl [GSK580432] | 14 | 64 | 65 | 22 | 17 | 17 | 0 | 15 | 0 | 30
CN(c1ccccc1CNc1nc(Nc2ccc3c(c2)CC(=O)N3)ncc1C(F)(F)F)S(C)(=O)=O | 21 | 71 | 4 | 2 | 0 | 0 | 0 | 33 | 12 | 0
C[C@@H]1CNc2c(sc3ccc4nc(-c5ccc(O)cc5)ccc4c23)C(=O)N1 | 0 | 0 | 14 | 10 | 65 | 22 | 93.2 | 26 | 0 | 7
C[C@@H](Oc1cc(-n2cnc3ccc(-c4ccncc4)cc32)sc1C(N)=O)c1ccccc1Cl [GSK483724] | 32 | 28 | 48 | 94.9 | 13 | 0 | 0 | 10 | 0 | 12
CN(c1cccc(CNc2nc(Nc3ccc4c(c3)CC(=O)N4)ncc2C(F)(F)F)c1)S(C)(=O)=O | 24 | 58 | 74 | 24 | 0 | 0 | 1 | 49 | 0 | 0
Cc1nnc(-c2ccc3occ(-c4ccc(S(C)=O)cc4)c3n2)o1 (stereo not shown) | 0 | 0 | 6 | 0 | 0 | 0 | 0 | 0 | 0 | 0
NC(=O)Nc1sc(-c2ccc(F)cc2)cc1C(N)=O [GW789449] | 23 | 0 | 11 | 97.8 | 10 | 0 | 0 | 3 | 7 | 3
